Measured values as given in PubChem BioAssay.
Values joined by “and” are separate entries in the source; they are usually repeats but may differ in a detail not shown here. Equal values may be shown once. Records with an inconclusive call do not appear. Active and inactive are the calls of the source.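 Rule for the calls, unless noted: active = percent response above 42, roughly 3 SD of non-fluorescent test compounds; inactive = the rest.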

How the values were obtained:
[1] = yeast TOR pathway RPL19A-GFP modulators, primary screen, cell-based, S. cerevisiae, multiplex flow cytometry (AID 1862; in the data active = percent of DMSO control GFP below about 86%;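 note: lower values mimic rapamycin by blocking the RPL19A rise seen in DMSO cells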); details: S. cerevisiae RPL19A-GFP strain, flow cytometry fluorescence, 3 h; at 10 µM; stronger effect = lower value
[2] = modulators of MEP2-GFP levels in yeast, primary screen, S. cerevisiae, multiplex flow cytometry (AID 1867;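 active = GFP response, as percent of the DMSO control, above the screen-wide mean plus 3 SD, about 139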;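 note: median GFP channel fluorescence of barcode-gated MEP2-GFP cells measured by flow cytometry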); details: S. cerevisiae MEP2-GFP strain, 3 h, at 10 µM, stronger effect = higher value, 100% means same as DMSO wells
[3] = modulators of CIT2-GFP expression in yeast, primary screen, S. cerevisiae, GFP fusion, multiplex flow cytometry (AID 1870;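 active = percent response above a set limit, the screen-wide mean plus 3 SD, cut at about 130% in these data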;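 note: barcoded CIT2-GFP strain pooled with four other GFP strains with rapamycin as positive control; median GFP fluorescence per well over plate mean of DMSO wells so 100% = DMSO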); details: 3 h, at 10 µM, stronger effect = higher value
[4] = modulators of LAP4-GFP expression in yeast, primary screen, S. cerevisiae, multiplex flow cytometry (AID 1873;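 active = GFP signal, as percent of the solvent control, above the screen mean plus 3 SD, about 149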); details: 3 h, at 10 µM, stronger effect = higher value
[5] = modulators of AGP1-GFP expression in yeast TOR pathway, primary screen, cell-based, multiplex flow cytometry, S. cerevisiae (AID 1887;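 active = GFP signal above the screen-wide mean plus 3 SD, that is over about 124.5% of the solvent control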;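 note: AGP1-GFP fusion strain of S. cerevisiae within a five-strain barcoded multiplex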); details: 3 h, at 10 µM, stronger effect = higher value
[6] = inhibitors of CD8+ T cell-vesicle binding, pilot screen, LFA-1/ICAM-1 modulator project, MLPCN validation set, flow cytometry (AID 2523;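 active = response below a set limit, under 55% cells CD8-positive and vesicle-bound, and CD8 cells' 90th-percentile brightness under 279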;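 for vesicle binding response: mean PE anti-B7-1 fluorescence of CD8+ cells relative to row control; 100% = QL9-loaded vesicles with DMSO vehicle in the same plate row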); details: 2C mouse CD8+ T cells, at 7 µM, stronger effect = lower value; double positive events: measured here: CD8+/vesicle+ event percentage
[7] = biological target: Integrin beta-1 (Homo sapiens) + Integrin alpha-4 (Homo sapiens) (UniProt P13612+P05556); experiment: inhibition of HUTS-21 binding to VLA-4, pilot screen, VLA-4 allosteric modulator project, U937 cells, HUTS-21 mAb, flow cytometry, validation set (AID 2674;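 active = inhibition above 50%, about 3 SD of the validation set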;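 note: antibody binding induced by the VLA-4 ligand LDV present at three times its Kd; 0% = LDV ligand with antibody and no compound and 100% = antibody without LDV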); details: HUTS-21 LIBS mAb binding, at 6.7 µM, stronger effect = higher value, binding induced by LDV ligand
Sequence of Integrin beta-1 (Homo sapiens) + Integrin alpha-4 (Homo sapiens) (P05556 whole entry, looked up): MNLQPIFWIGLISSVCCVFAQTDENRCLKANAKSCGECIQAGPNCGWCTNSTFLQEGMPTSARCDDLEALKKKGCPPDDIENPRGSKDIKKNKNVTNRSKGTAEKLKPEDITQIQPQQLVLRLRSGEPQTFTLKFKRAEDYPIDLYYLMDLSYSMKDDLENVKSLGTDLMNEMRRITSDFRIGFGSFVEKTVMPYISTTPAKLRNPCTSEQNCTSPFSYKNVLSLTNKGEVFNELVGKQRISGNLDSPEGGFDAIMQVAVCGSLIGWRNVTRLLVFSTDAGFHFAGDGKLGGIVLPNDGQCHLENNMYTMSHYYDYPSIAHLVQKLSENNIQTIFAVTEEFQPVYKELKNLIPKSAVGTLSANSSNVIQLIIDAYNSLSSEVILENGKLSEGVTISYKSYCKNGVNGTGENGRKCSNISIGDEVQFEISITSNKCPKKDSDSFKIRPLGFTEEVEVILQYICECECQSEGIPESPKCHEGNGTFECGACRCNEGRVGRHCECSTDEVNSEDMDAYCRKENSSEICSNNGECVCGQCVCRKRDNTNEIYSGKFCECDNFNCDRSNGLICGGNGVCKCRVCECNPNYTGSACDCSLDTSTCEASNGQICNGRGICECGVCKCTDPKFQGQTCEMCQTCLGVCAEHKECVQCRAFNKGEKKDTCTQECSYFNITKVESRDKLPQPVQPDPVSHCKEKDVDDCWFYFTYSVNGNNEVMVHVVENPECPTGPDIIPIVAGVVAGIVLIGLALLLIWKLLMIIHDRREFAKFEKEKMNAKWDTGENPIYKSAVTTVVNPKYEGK
Sequence of Integrin beta-1 (Homo sapiens) + Integrin alpha-4 (Homo sapiens) (P13612 whole entry, looked up): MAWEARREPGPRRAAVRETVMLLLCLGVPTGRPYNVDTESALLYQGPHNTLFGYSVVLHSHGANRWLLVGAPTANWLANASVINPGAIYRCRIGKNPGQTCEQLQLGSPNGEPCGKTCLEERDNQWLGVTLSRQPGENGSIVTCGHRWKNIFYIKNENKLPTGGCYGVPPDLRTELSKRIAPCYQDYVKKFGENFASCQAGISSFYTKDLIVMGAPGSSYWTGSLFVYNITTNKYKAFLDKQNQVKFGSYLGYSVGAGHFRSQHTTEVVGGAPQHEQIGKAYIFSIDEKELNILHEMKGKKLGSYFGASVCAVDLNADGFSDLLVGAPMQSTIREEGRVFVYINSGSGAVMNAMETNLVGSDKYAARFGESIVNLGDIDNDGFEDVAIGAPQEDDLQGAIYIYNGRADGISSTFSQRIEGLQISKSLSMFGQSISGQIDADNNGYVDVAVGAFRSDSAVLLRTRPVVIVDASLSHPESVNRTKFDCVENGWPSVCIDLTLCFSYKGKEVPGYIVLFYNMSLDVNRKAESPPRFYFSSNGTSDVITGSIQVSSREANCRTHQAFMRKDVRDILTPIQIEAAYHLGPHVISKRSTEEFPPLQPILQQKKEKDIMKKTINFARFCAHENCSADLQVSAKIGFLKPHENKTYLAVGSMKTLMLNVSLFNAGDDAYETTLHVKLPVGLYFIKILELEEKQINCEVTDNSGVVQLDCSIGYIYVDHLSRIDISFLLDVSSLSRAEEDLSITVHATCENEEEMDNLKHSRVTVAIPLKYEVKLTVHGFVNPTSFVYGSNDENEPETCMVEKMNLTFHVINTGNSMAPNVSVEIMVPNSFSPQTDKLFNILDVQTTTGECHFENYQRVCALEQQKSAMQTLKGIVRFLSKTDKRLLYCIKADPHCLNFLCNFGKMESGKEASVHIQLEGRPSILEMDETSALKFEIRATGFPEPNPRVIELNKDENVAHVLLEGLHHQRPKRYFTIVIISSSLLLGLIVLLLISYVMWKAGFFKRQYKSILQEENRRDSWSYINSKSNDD

[8] = superoxide lowering in aged yeast cells, pilot screen, validation compound set (AID 2706;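 active = superoxide response below 65% of plate, a cut near 3 SD across the whole screen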;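 note: yeast exposed to compound for one week at 30 degrees C before staining; 100% = mean of all compound wells on the same plate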); details: S. cerevisiae aging, superoxide DHE fluorescence; at 10 µM; stronger effect = lower value
[9] = biological target: Beta-adrenergic receptor kinase 1 (Homo sapiens) (UniProt P25098); experiment: GRK2 binders displacing RNA aptamer, biochemical, validation, human GRK2, bead flow cytometry (AID 488806;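 active = aptamer binding inhibition above 30%, about 3 SD of noise from non-fluorescent compounds; inactive = inhibition at or below 30%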); details: bead-bound GRK2, FAM-aptamer displacement, at 10 µM, stronger effect = higher value
Sequence of Beta-adrenergic receptor kinase 1 (Homo sapiens) (P25098 whole entry, looked up): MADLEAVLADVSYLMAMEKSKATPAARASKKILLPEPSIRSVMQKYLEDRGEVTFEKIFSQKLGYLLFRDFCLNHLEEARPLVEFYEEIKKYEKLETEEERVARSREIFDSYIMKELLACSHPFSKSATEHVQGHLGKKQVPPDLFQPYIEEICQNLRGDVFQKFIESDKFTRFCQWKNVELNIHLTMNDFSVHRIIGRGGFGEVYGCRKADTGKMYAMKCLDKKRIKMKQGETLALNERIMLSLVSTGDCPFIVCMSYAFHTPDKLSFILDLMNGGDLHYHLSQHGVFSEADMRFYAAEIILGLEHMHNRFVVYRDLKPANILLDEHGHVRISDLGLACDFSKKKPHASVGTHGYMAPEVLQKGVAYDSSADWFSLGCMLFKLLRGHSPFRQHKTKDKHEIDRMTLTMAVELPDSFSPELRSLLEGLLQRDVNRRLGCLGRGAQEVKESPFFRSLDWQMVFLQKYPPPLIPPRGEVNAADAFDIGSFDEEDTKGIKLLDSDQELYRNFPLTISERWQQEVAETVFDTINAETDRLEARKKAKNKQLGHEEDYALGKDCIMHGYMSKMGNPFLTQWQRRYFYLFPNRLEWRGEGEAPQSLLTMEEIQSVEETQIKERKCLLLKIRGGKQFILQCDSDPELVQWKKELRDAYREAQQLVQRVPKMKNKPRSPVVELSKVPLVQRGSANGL

[10] = biological target: Beta-2 adrenergic receptor (Homo sapiens) (UniProt P07550); experiment: beta2AR agonists driving receptor internalization, pilot screen, cell-based, FAP fluorogen, flow cytometry, validation set (AID 504459); details: Am2.2-beta2AR cells, FAP surface receptor flow cytometry; at 10 µM; stronger effect = higher value;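 note: agonist-driven loss of surface beta2AR via internalization measured by FAP dye flow cytometry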
Sequence of Beta-2 adrenergic receptor (Homo sapiens) (P07550 whole entry, looked up): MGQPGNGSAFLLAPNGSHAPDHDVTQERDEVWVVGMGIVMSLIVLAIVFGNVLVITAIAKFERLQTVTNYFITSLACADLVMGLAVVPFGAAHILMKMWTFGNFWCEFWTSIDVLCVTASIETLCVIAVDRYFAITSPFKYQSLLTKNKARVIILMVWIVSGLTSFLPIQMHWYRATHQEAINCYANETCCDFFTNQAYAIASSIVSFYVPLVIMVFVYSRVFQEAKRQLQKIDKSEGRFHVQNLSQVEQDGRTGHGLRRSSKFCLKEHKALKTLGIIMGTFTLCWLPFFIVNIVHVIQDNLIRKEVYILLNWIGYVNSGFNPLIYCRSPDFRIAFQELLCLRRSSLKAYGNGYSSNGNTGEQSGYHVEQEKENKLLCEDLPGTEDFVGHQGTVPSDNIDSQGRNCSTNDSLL

[11] = biological target: AP-2 complex subunit beta (Homo sapiens) (UniProt P63010); experiment: inhibitors of arrestin peptide binding to AP2, pilot screen, biochemical, validation set, GST-AP2 beads, flow cytometry (AID 504541;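 active = inhibition above 54%, about 3 SD of non-fluorescent compounds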;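 note: AP2 carries R879A mutation and is captured from E. coli lysate; bead-bound FITC arrestin peptide fluorescence measuring arrestin peptide binding to AP2; 0% = DMSO wells and 100% = excess unlabeled arrestin peptide control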); details: FITC arrestin peptide, at 10 µM, stronger effect = higher value, AP2 beta2 appendage fragment, R879A mutant
Sequence of AP-2 complex subunit beta (Homo sapiens) (P63010 whole entry, looked up, the tested form may be a part, one chain of several): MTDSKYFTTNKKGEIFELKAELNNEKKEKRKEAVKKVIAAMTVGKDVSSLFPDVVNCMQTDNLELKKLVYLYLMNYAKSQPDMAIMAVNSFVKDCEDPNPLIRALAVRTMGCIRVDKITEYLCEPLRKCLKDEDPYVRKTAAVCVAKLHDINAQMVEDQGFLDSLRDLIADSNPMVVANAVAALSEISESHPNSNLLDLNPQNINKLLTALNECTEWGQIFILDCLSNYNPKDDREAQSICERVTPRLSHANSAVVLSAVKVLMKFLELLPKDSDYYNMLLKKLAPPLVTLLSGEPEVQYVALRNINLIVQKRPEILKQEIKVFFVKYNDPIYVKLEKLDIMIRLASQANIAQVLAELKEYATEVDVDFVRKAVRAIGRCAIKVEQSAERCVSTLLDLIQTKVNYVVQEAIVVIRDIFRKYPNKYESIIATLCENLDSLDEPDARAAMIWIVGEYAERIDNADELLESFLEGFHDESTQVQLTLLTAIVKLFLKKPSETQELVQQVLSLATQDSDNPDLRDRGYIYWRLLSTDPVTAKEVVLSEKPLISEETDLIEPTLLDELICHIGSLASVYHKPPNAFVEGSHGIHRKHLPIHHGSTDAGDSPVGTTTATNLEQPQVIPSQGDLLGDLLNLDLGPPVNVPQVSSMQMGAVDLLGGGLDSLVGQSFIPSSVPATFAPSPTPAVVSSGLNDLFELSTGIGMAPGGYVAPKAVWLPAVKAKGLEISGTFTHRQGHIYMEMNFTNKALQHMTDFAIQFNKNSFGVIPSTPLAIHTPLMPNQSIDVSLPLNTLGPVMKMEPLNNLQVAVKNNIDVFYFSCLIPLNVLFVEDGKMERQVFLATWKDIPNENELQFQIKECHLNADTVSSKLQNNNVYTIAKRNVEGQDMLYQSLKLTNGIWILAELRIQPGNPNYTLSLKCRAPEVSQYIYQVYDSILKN

[12] = yeast V-ATPase proton transport modulators, S. cerevisiae, pHLuorin, HTS validation (AID 504600; in the data active = response above about 15%;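 note: plate controls were DMSO for no effect and reference compound for full effect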); details: S. cerevisiae pHLuorin cytosolic pH, at 10 µM, stronger effect = higher value
[13] = tested on: anti-desmoglein-3 scFv antibody binding to human DSG3; experiment: inhibitors of anti-DSG3 scFv binding to DSG3, pilot screen, biochemical, validation compound set, bead-based, flow cytometry (AID 588368;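 active = binding below the plate cutoff, the plate median minus 3 SD, with a reading above zero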;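 note: signal is the median channel fluorescence of bead-bound GFP antibody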); details: Protein G beads, DSG3-Fc, scFv-GFP binding, at 10 µM, stronger effect = lower value
[14] = inhibitors of fungal efflux pumps CDR1, CDR2, MDR1, pilot screen, validation compound set, multiplex, phenotypic (AID 588506;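 active = efflux inhibition above 0.42, the validation set average plus 4 SD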;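 note: Nile Red retained in cells so higher fluorescence means more efflux inhibition; 0 = negative control wells and 1 = enniatin B 25 µM full block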); details: S. cerevisiae pump-expressing triplex, Nile Red efflux flow cytometry; at 10 µM; stronger effect = higher value; the pumps come from Candida albicans
[15] = biological target: ATP-binding cassette sub-family B member 6 (Homo sapiens) (UniProt Q9NP58); experiment: ABCB6 transporter inhibitors, pilot screen, K562-ABCB6 cells, flow cytometry, validation set (AID 588550;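 active = inhibition above the screen-wide mean plus 3 SD, about 51%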;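 note: 0% = DMSO wells and 100% = benzethonium chloride 70 µM positive control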); details: K562-ABCB6 porphyrin accumulation, 1 h, at 10 µM, stronger effect = higher value
Sequence of ATP-binding cassette sub-family B member 6 (Homo sapiens) (Q9NP58 whole entry, looked up): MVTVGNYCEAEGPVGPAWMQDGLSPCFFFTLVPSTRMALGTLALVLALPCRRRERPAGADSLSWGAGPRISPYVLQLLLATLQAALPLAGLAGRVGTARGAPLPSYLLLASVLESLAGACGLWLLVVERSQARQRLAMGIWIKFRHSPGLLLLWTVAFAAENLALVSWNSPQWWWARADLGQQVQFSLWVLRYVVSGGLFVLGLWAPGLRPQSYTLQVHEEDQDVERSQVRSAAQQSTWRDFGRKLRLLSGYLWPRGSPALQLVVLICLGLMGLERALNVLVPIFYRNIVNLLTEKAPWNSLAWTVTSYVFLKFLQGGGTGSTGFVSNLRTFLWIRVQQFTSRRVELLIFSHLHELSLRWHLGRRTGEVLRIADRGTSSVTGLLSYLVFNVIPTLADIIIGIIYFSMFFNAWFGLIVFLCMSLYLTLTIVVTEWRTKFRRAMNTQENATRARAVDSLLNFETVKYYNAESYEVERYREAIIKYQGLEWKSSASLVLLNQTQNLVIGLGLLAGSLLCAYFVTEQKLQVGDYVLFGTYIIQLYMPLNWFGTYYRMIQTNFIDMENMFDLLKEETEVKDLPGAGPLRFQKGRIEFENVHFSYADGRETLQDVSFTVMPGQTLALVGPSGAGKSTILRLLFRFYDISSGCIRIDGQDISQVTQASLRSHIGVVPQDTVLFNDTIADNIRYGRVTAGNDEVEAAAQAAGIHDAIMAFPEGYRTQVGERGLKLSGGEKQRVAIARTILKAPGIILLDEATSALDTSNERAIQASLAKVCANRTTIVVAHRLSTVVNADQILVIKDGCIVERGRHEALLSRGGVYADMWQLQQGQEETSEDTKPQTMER

[16] = promoters of myeloid differentiation in arrested cells, primary screen, cell-based, GFP/MAC1 double positive, flow cytometry, validation set (AID 588685;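 active = differentiation response of at least 50%, scaled between solvent and reference control, from cells with both markers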;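 note: compound exposure lasts four days before antibody staining and flow analysis; 0% = DMSO wells and 100% = 5 µM fulvestrant positive control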); details: ER-HoxA9 marrow cells, stronger effect = higher value, normalized: vehicle 0, fulvestrant 100
[17] = RPL19A-GFP modulators, yeast TOR pathway, confirmation, cell-based, S. cerevisiae, flow cytometry, cherry picks, mother/daughter gates (AID 2270;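 active = GFP response below 50% of the DMSO control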); details: S. cerevisiae RPL19A-GFP strain, 3 h, at 10 µM, stronger effect = lower value, 100 = same GFP as DMSO wells
[18] = LAP4-GFP expression modulators in yeast, confirmation, cell-based, cherry picks, flow cytometry, mother/daughter gates (AID 2271;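 active = GFP response above 150% of the DMSO control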;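 note: ratio of sample to DMSO plate mean so 100% equals DMSO level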); details: S. cerevisiae LAP4-GFP strain, 3 h, at 10 µM, stronger effect = higher value, 100 means same as DMSO control
[19] = modulators of MEP2-GFP levels in yeast, confirmation, S. cerevisiae, flow cytometry GFP, cherry picks (AID 2272;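 active = GFP response above 150% of the DMSO control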;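 note: ratio of well signal to plate DMSO mean so 100% equals DMSO level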); details: S. cerevisiae MEP2-GFP strain, 3 h, at 10 µM, stronger effect = higher value
[20] = modulators of CIT2-GFP expression in yeast, confirmation, S. cerevisiae, GFP fusion, cherry picks, mother/daughter gates (AID 2274;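 active = GFP response above 150% of the DMSO level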); details: S. cerevisiae CIT2-GFP strain, flow cytometry, 3 h, at 10 µM, stronger effect = higher value
[21] = measured here: daughter cell gate
[22] = measured here: mother cell gate

COc1cc(NS(=O)(=O)c2ccc(N)cc2)nc(OC)n1
60.1%: double positive events [6]
inactive: percent of DMSO control GFP [1] 98.8% | GFP response vs DMSO [2] 102% | percent response of DMSO control [3] 105% | GFP response vs DMSO [4] 96.5% | GFP response, % of DMSO [5] 98.2% | vesicle binding response [6] 102% | inhibition [7] -1.74% | superoxide response (% of plate) [8] 113% | aptamer binding inhibition [9] 3% | response [10] 1.82% | inhibition [11] 18.1% | response [12] 0.53% | binding (% of control) [13] 96.4% | efflux inhibition (fraction of control) [14] 0.01 | inhibition [15] -1% | differentiation response [16] 14.9%

CCOCC(=O)Nc1ccccc1C(=O)N1CCOCC1
67.2%: double positive events [6]
inactive: percent of DMSO control GFP [1] 97% | GFP response vs DMSO [2] 130% | percent response of DMSO control [3] 114% | GFP response vs DMSO [4] 88.6% | GFP response, % of DMSO [5] 87.7% | vesicle binding response [6] 182% | inhibition [7] -2.27% | superoxide response (% of plate) [8] 96.8% | aptamer binding inhibition [9] 6% | response [10] 2.34% | inhibition [11] 14.3% | response [12] -3.44% | binding (% of control) [13] 100% | efflux inhibition (fraction of control) [14] 0.23 | differentiation response [16] 0%

COc1c(O)ccc2c1CN1CCc3cc4c(cc3C1C2)OCO4 (stereo not given)
61.6%: double positive events [6]
active: efflux inhibition (fraction of control) [14] 0.66
inactive: percent of DMSO control GFP [1] 107% | GFP response vs DMSO [2] 112% | percent response of DMSO control [3] 93.9% | GFP response vs DMSO [4] 130% | GFP response, % of DMSO [5] 103% | vesicle binding response [6] 157% | superoxide response (% of plate) [8] 92.6% | aptamer binding inhibition [9] 1% | response [10] 24.6% | inhibition [11] 30.3% | response [12] -1.39% | binding (% of control) [13] 99.7% | inhibition [15] -25% | differentiation response [16] 23.2%

C#C[C@]1(O)CC[C@H]2[C@@H]3CCc4cc(O)ccc4[C@H]3CC[C@@]21C
51.2%: double positive events [6]
inactive: percent of DMSO control GFP [1] 94.4% | GFP response vs DMSO [2] 109% | percent response of DMSO control [3] 110% | GFP response vs DMSO [4] 84.7% | GFP response, % of DMSO [5] 100% | vesicle binding response [6] 88.7% | inhibition [7] 7.43% | superoxide response (% of plate) [8] 76.7% | aptamer binding inhibition [9] -5% | response [10] -0.6% | inhibition [11] 1.36% | response [12] 2.14% | binding (% of control) [13] 106% | efflux inhibition (fraction of control) [14] 0.19 | inhibition [15] 9% | differentiation response [16] -3.28%

CCN(CC)c1ccc2cc(-c3nc(-c4ccc(OC)cc4)cs3)c(=O)oc2c1
132%: GFP response relative to DMSO ([18]; measured here: daughter cell gate response)
152%: GFP response, % of DMSO [20, 21]
inactive: GFP response vs DMSO [17] 105% | GFP response relative to DMSO [18] 138%
106%: GFP response vs DMSO [17, 22]
149%: GFP response, % of DMSO [20, 22]
103%: GFP response vs DMSO [17, 21]
135%: GFP response relative to DMSO ([18]; measured here: mother cell gate response)
active: GFP response vs DMSO [19] 180% | GFP response, % of DMSO [20] 160%

O=c1nc2sc3ccccc3n2c(=O)n1-c1ccc(Cl)cc1
inactive: percent of DMSO control GFP [1] 105% | GFP response vs DMSO [2] 97.2% | percent response of DMSO control [3] 108% | GFP response vs DMSO [4] 96.6% | GFP response, % of DMSO [5] 99.7% | vesicle binding response [6] 232% | inhibition [7] -12.9% | superoxide response (% of plate) [8] 110% | aptamer binding inhibition [9] -3% | response [10] -10.3% | inhibition [11] -5.72% | response [12] 1.03% | binding (% of control) [13] 96.4% | efflux inhibition (fraction of control) [14] -0.14 | inhibition [15] 11% | differentiation response [16] 3.18%
64.1%: double positive events [6]

COc1ccc(CCNC(=O)c2ccc(Cl)cc2)cc1OC
inactive: percent of DMSO control GFP [1] 103% | GFP response vs DMSO [2] 109% | percent response of DMSO control [3] 107% | GFP response vs DMSO [4] 121% | GFP response, % of DMSO [5] 111% | vesicle binding response [6] 196% | inhibition [7] 2.93% | superoxide response (% of plate) [8] 107% | aptamer binding inhibition [9] -1% | response [10] 6.98% | inhibition [11] -0.98% | response [12] -0.59% | binding (% of control) [13] 104% | efflux inhibition (fraction of control) [14] 0.39 | inhibition [15] -7% | differentiation response [16] -17.7%
59.6%: double positive events [6]

CSCC[C@H](NC(=O)NC1CCCC1)C(=O)O
inactive: percent of DMSO control GFP [1] 89.8% | GFP response vs DMSO [2] 113% | percent response of DMSO control [3] 99.2% | GFP response vs DMSO [4] 75.4% | GFP response, % of DMSO [5] 89.6% | vesicle binding response [6] 233% | inhibition [7] 8.4% | superoxide response (% of plate) [8] 113% | aptamer binding inhibition [9] 3% | response [10] -7.36% | inhibition [11] -9.17% | response [12] 1.23% | binding (% of control) [13] 101% | efflux inhibition (fraction of control) [14] 0.34 | inhibition [15] 13% | differentiation response [16] 0.82%
70.2%: double positive events [6]

CCN(CCCc1ccccc1)CCCc1ccccc1
63.1%: double positive events [6]
inactive: percent of DMSO control GFP [1] 100% | GFP response vs DMSO [2] 103% | percent response of DMSO control [3] 102% | GFP response vs DMSO [4] 106% | GFP response, % of DMSO [5] 118% | vesicle binding response [6] 202% | inhibition [7] 27.8% | superoxide response (% of plate) [8] 118% | aptamer binding inhibition [9] 0% | response [10] -9.83% | inhibition [11] 34.3% | response [12] -9.09% | binding (% of control) [13] 103% | efflux inhibition (fraction of control) [14] 0.04 | inhibition [15] 3% | differentiation response [16] -9.91%

CC1(C)S[C@@H]2[C@H](NC(=O)[C@H](N)c3ccccc3)C(=O)N2[C@H]1C(=O)O
inactive: percent of DMSO control GFP [1] 94.2% and 101% | GFP response vs DMSO [2] 112% and 102% | percent response of DMSO control [3] 110% and 102% | GFP response vs DMSO [4] 73.2% and 108% | GFP response, % of DMSO [5] 93.1% and 112% | vesicle binding response [6] 234% and 191% | inhibition [7] 6.46% and 15.1% | superoxide response (% of plate) [8] 95.9% and 95% | aptamer binding inhibition [9] 4% and 7% | response [10] -4.57% and -17.9% | inhibition [11] 0.2% and -9.24% | response [12] 4.43% and -37.5% | binding (% of control) [13] 108% and 102% | inhibition [15] 4% and 0% | differentiation response [16] -1.64% and -7.94%
68.4% and 59.6%: double positive events [6]
